This is an account of results in PubChem BioAssay (NCI).

A short description of experiment [1]: NCI Yeast Anticancer Drug Screen. Data for the rad50 strain (AID 155).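 Note: 0% = growth of vehicle-only cultures of the same strain.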 To be noted: S. cerevisiae rad50 strain growth inhibition; at 50.0 µM; hits give high values. The essentials:
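Cells are treated with compound, grown, and their growth is then scored against vehicle-only cultures of the same repair-deficient yeast strain.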

A short description of experiment [2]: NCI Yeast Anticancer Drug Screen. Data for the mec2-1 strain (AID 157). To be noted: S. cerevisiae mec2-1 strain, at 50.0 µM, hits give high values. The gist of the method:
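Strain: mec2-1 (DNA repair/cell cycle alteration). Compound exposure, then growth measured; inhibition expressed relative to vehicle.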

Experiment [3] in a line: NCI Yeast Anticancer Drug Screen. Data for the sgs1 mgt1 strain (AID 161).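 Note: 0% = growth of cultures given vehicle only.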 Conditions: S. cerevisiae sgs1 mgt1 strain, at 50.0 µM, hits give high values. The essentials:
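Read-out: growth inhibition vs vehicle controls. Cells: mutant yeast strain deficient in DNA damage repair.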

Experiment [4] can be described thus: NCI Yeast Anticancer Drug Screen. Data for the cln2 rad14 strain (AID 165).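 Note: 0% = growth equal to vehicle treated cultures.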 Conditions: S. cerevisiae cln2 rad14 strain, at 50.0 µM, hits give high values. The gist of the method:
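Compounds are applied to the cln2 rad14 yeast strain, and growth is then compared with that of vehicle-treated cultures to give inhibition.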

Experiment [5] is described as follows: NCI Yeast Anticancer Drug Screen. Data for the bub3 strain (AID 167). Conditions: S. cerevisiae bub3 mutant strain, at 50.0 µM, hits give high values. The essentials:
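Part of a panel of yeast mutants defective in DNA damage repair or cell cycle regulation. Each strain is grown with compound, and inhibition is calculated relative to solvent-treated cultures.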

Experiment [6] is described as follows: NCI Yeast Anticancer Drug Screen. Data for the mlh1 rad18 strain (AID 175). To be noted: S. cerevisiae mlh1 rad18 strain growth inhibition; at 50.0 µM; hits give high values. The essentials:
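Read-out is yeast growth inhibition, calculated against vehicle-only controls. The compound was applied to a strain engineered with DNA damage repair alterations.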

This is part of a sample that, as a whole, favours compounds with a hit. Of some 79,000 tested, about 15% had one in any assay. A number with no mark means an inactive call. Active and inactive are the calls of the source. Cut-off read from the data, not from the text of the source: active = growth inhibition above about 70%; inactive = the rest.

Consider `O=[N+]([O-])c1ccccc1S(=O)c1ccccc1` (stereo not given), for which the growth inhibition in experiment [1] was -1.65%; in experiment [2] it was -0.15%; in experiment [3], -4.3%; in experiment [4], 11.2%; in experiment [5], -6.5%; in experiment [6], -6.25%.

Consider `O=C1CN(/C=C(\c2ccccc2)S(=O)Cc2ccccc2)C(=S)N1` (stereo not given), for which the growth inhibition in experiment [1] was -19.9%; in experiment [2], -29.5%; in experiment [3] it was -28.4%; in experiment [4], -7.7%; in experiment [5], 0%; in experiment [6] it was -24.2%.

For `N#CC1(Nc2ccc(Cl)cc2)CCCC1`, the growth inhibition in experiment [1] is 5.6%; in experiment [2], 2.4%; in experiment [3], -6.5%; in experiment [4] it was -15.6%; in experiment [5] it was 13.8%; in experiment [6], 3.1%.

In the case of `Cc1ccc2[nH]c(C)c(C(=O)c3cccnc3)c2c1`, the growth inhibition in experiment [1] is -7.55%; in experiment [2] it was 0.85%; in experiment [3] it was 13.2%; in experiment [4], -13.3%; in experiment [5], -18.6%; in experiment [6], -8.4%.

For `COC(=O)/C=C(/C(=O)OC)N(O)C(=O)CN1C(=O)c2ccccc2C1=O`, the growth inhibition was -16% in experiment [1]; -15.9% in experiment [2]; -18.7% in experiment [3]; -17.3% in experiment [4]; -5.85% in experiment [5]; -23.2% in experiment [6].

With `C=CCCCCCCCCC(=O)N1CCN(C)CC1`, the growth inhibition in experiment [1] is 46.1%; in experiment [2], -14%; in experiment [3], 9.1%; in experiment [4], 16.6%; in experiment [5], -5.25%; in experiment [6], 27.6%.

Consider `COc1ccc(C(CN(C)C(C)C)OC(=O)C(c2ccccc2)c2ccccc2)cc1OC` (stereo not given), for which the growth inhibition in experiment [1] is -14.1%; in experiment [2] it was -6.85%; in experiment [3] it was -12.6%; in experiment [4], -8.25%; in experiment [5], 1.25%; in experiment [6], -17.5%.

On to `O=C(/C=C/c1ccc2c(c1)OCO2)NCc1ccco1`, for which the growth inhibition was 53.5% in experiment [1]; 8.7% in experiment [2]; -19.6% in experiment [3]; -5.8% in experiment [4]; -14.4% in experiment [5]; -34.9% in experiment [6].

As to `C[Si](C)(C)O/C=C1/CCOC1=O`, the growth inhibition in experiment [1] was 46.9%; in experiment [2], 45.7%; in experiment [3] it was -13.9%; in experiment [4] it was -6.5%; in experiment [5], -39.8%; in experiment [6], -45%.

As for `CCC1CCC(C(C)(C)C)C(=O)C1` (stereo not given), the growth inhibition in experiment [1] is 6.45%; in experiment [2] it was 1.75%; in experiment [3], 2.55%; in experiment [4], -11.3%; in experiment [5], 3.7%; in experiment [6], -4%.

For `O=C1NC(=O)C2(CCCC2=Nc2ccc(Br)cc2)C2C=CN(Cc3ccccc3)C=C12` (stereo not given), the growth inhibition in experiment [1] is 0.25%; in experiment [2] it was -4.25%; in experiment [3], 6.3%; in experiment [4] it was 2.4%; in experiment [5], 3.65%; in experiment [6], 35.2%.

Regarding `CC1OC(OC2C(OC3C(OC4CCC5(C)C(CCC6(C)C5CC=C5C7CC(C)(C)CCC7(C(=O)O)CCC56C)C4(C)C)OCC(O)C3O)OC(CO)C(O)C2O)C(O)C(O)C1O` (stereo not given), the growth inhibition is 92.8% (active) in experiment [1]; 94.4% (active) in experiment [2]; 94.3% (active) in experiment [3]; 92.3% (active) in experiment [4]; 93.8% (active) in experiment [5]; 93.8% (active) in experiment [6].

Turning to `CCCc1cc(=O)n(CCCc2ccccc2)c(=O)[nH]1`, the growth inhibition was -3.85% in experiment [1]; 1.25% in experiment [2]; 13.4% in experiment [3]; -7.75% in experiment [4]; 15.2% in experiment [5]; 18.4% in experiment [6].

For `CCNc1nc(C)nc2c1cnn2C`, the growth inhibition was 5% in experiment [1]; 4.85% in experiment [2]; -1.85% in experiment [3]; -13.2% in experiment [4]; 17.8% in experiment [5]; -1% in experiment [6].

For `CC1CCC2C1(C)CCC1C2(C)CCC2(C)C3CC(C)(C)CCC3(C)CCC12C` (stereo not given), the growth inhibition in experiment [1] is -9.45%; in experiment [2], -35.8%; in experiment [3] it was -12.8%; in experiment [4] it was 1.6%; in experiment [5], -26.4%; in experiment [6], -11.2%.

Regarding `CON(C)CCOC(=O)c1ccc([N+](=O)[O-])cc1`, the growth inhibition in experiment [1] was -5.25%; in experiment [2], 4.15%; in experiment [3], -2.6%; in experiment [4], -21.4%; in experiment [5] it was 3.95%; in experiment [6], 27.2%.

Consider `c1cc(CCc2ccncc2)ccn1`, for which the growth inhibition was 21.9% in experiment [1]; -16.1% in experiment [2]; 2.5% in experiment [3]; 3.6% in experiment [4]; 1.3% in experiment [5]; 22.4% in experiment [6].

In the case of `Nc1ccc2cccc(N)c2n1`, the growth inhibition in experiment [1] was 34.5%; in experiment [2] it was 12.2%; in experiment [3] it was 8.85%; in experiment [4], 5.9%; in experiment [5], -5.65%; in experiment [6], -0.55%.

In the case of `O=[N+]([O-])c1ccc(N=C/C=C/Nc2ccc([N+](=O)[O-])cc2)cc1`, the growth inhibition was 5% in experiment [1]; 0.7% in experiment [2]; 10.5% in experiment [3]; -8.6% in experiment [4]; 6.3% in experiment [5]; 20.8% in experiment [6].

Turning to `C/C(=N/Nc1ccc([N+](=O)[O-])cc1[N+](=O)[O-])c1ccccc1`, the growth inhibition in experiment [1] was -4.25%; in experiment [2], -13.2%; in experiment [3], -12.7%; in experiment [4] it was -13.8%; in experiment [5], 1%; in experiment [6], -11%.
